This note sets out measurements from PubChem BioAssay.

The subject of experiment [1] is Human papillomavirus type 1a protein E7 (residues 44-93). Kind of experiment: small molecules binding HPV E7 44-93 – biochemical, small-molecule microarray, residues 44-93, 635 nm fluorescence, primary screen (AID 1108).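 Further: E7 fragment applied at 1 µg/mL in TBST for 1 h at 4 C; score combines spot fluorescence with its signal to noise ratio.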 The conditions noted are these: fluorescence 635 nm, higher = more signal.
A short description of experiment [2]: hepatitis C replication reporter changes, two-sided – Huh7 cells, luciferase reporter, HCV replication inhibitor project, primary screen (AID 1109).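 Further: huh7 hepatoma cells harbouring a luciferase neomycin HCV replicon reporter; luciferase luminescence as measure of HCV replicon replication; test concentration not given here.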 The conditions noted are these: Huh7 HCV replicon luciferase reporter, 48 h; higher = more signal.
The target of experiment [3] is Left-right determination factor 2 (Homo sapiens) (UniProt O00292). Kind of experiment: small molecules binding LEFTY2 protein – biochemical, small-molecule microarray, 635 nm fluorescence scan, primary screen (AID 1110). The conditions noted are these: higher = more signal.
Sequence of Left-right determination factor 2 (Homo sapiens) (O00292 whole entry, looked up): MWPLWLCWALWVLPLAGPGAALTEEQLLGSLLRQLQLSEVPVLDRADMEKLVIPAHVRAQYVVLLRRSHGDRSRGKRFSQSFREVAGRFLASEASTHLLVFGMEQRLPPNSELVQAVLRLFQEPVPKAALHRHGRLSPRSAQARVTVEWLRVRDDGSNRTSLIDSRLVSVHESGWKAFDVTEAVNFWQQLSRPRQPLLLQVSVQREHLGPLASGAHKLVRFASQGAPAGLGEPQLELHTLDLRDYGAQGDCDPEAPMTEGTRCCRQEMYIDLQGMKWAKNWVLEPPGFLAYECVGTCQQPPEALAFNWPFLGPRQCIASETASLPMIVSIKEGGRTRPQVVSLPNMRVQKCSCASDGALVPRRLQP
Experiment [4] concerns the target Calmodulin-1 (Homo sapiens) (UniProt P0DP23). Briefly: small molecules binding calmodulin-1 with EGTA – biochemical, small-molecule microarray, Cy5-labelled CALM1, profiling panel (AID 1111).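 Further: labelled calmodulin applied in Tris saline Tween buffer holding calcium plus EGTA and DTT.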 The conditions noted are these: Cy5-CALM1 binding fluorescence, higher = more signal.
Experiment [5] has the same target. Kind of experiment: small molecules binding Ca-loaded calmodulin-1 – biochemical, small-molecule microarray, Cy5-labelled CALM1, plus calcium, artefact control for SMM control-protein annotation, profiling panel (AID 1112).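 Further: score merges spot fluorescence with signal to noise from triplicate slides.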 The conditions noted are these: Cy5-CALM1 binding fluorescence, higher = more signal.
Experiment [6] is described as follows: probe aWnt5a binding to arrayed compounds – biochemical, biotinylated probe, 635/667 nm fluorescence, primary screen (AID 1113).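 Further: score merges 667 nm fluorescence intensity with signal-to-noise per printed feature.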 The conditions noted are these: small-molecule microarray, higher = more signal.
Experiment [7] is described as follows: probe aShh binding to arrayed compounds – biochemical, biotinylated probe, 635/667 nm fluorescence, primary screen (AID 1114).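 Further: probe is biotin-labelled aShh protein from a stem cell growth factor screen; measures binding of labelled protein to compounds printed on the slide; score merges feature fluorescence at 667 nm with signal-to-noise.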 The conditions noted are these: small-molecule microarray, higher = more signal.
Experiment [8] in a line: probe aNog binding to arrayed compounds – biochemical, biotinylated probe, 635/667 nm fluorescence, primary screen (AID 1115).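 Further: probe is biotinylated aNog protein used at 0.15 µg/mL for 1 h at 4 C; z-score combines 667 nm fluorescence of each spot with its signal to noise.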 The conditions noted are these: small-molecule microarray, higher = more signal.
Experiment [9] deals with Torsin-1A-interacting protein 1 (Homo sapiens) (UniProt Q5JTV8). Kind of experiment: compound microarray binding of lysate hLAP1 – cell lysate, small-molecule microarray, COS7 lysate, 635/667 nm fluorescence, primary screen (AID 1116). The conditions noted are these: 635 nm fluorescence, higher = more signal.
Sequence of Torsin-1A-interacting protein 1 (Homo sapiens) (Q5JTV8 whole entry, looked up): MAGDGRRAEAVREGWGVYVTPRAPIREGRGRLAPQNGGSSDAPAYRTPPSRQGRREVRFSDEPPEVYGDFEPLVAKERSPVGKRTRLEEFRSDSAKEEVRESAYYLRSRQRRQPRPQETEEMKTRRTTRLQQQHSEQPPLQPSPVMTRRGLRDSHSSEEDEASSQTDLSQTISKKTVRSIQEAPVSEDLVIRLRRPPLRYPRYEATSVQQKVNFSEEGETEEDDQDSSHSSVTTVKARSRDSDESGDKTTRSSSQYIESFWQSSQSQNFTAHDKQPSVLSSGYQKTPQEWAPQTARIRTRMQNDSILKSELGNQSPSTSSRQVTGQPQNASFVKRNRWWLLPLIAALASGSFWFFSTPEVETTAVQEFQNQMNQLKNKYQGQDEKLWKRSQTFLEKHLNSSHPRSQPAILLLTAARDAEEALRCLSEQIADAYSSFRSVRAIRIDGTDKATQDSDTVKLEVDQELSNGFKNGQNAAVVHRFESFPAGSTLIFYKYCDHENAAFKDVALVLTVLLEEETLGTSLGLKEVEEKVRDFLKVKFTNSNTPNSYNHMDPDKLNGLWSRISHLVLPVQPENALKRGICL
The target in experiment [10] is Alpha-bungarotoxin (Bungarus multicinctus) (UniProt P60615). Briefly: compounds binding labelled alpha-BTX control protein – biochemical, small-molecule microarray, Alexa647 label, 635/667 nm fluorescence, artefact control for SMM control protein annotation, profiling panel (AID 1117). The conditions noted are these: alpha-BTX-A647 binding fluorescence, higher = more signal.
Sequence of Alpha-bungarotoxin (Bungarus multicinctus) (P60615 whole entry, looked up): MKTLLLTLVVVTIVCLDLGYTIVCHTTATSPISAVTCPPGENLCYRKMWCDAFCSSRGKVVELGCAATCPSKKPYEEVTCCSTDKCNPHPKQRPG

Experiment [11] addresses Albumin (Bos taurus) (UniProt P02769). Briefly: compounds binding labelled BSA control protein – biochemical, small-molecule microarray, Alexa647 label, 635/667 nm fluorescence, artefact control for SMM control protein annotation, profiling panel (AID 1118).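 Further: score merges 667 nm emission intensity and signal-to-noise per printed compound spot.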 The conditions noted are these: BSA-A647 binding, fluorescence 635 nm, higher = more signal.
The nature of experiment [12]: probe aXIP binding to arrayed compounds – biochemical, NeuroSMM set, 635/667 nm fluorescence, primary screen (AID 1119).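 Further: probe is the protein aXip251-270 applied at 1 µg/mL to compound-printed slides; binding of probe to printed compounds measured as 667 nm fluorescence plus signal to noise.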 The conditions noted are these: small-molecule microarray, higher = more signal, called active from +8 up or from −8 down.
Experiment [13] can be described thus: probe aNOTCH3 binding on compound microarray – biochemical, small-molecule microarray, 635/667 nm fluorescence, primary screen (AID 1120).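 Further: probe is a biotin-tagged antibody raised against NOTCH3 rather than NOTCH3 protein; score merges spot fluorescence near 667 nm with spot signal to noise.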 The conditions noted are these: higher = more signal.
The nature of experiment [14]: probe aNOTCH2 binding on compound microarray – biochemical, small-molecule microarray, 635/667 nm fluorescence, primary screen (AID 1121).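 Further: score merges feature fluorescence read at 667 nm with its signal to noise.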 The conditions noted are these: higher = more signal.
Experiment [15] concerns the target Carbonic anhydrase 2 (Homo sapiens) (UniProt P00918). Briefly: compounds binding carbonic anhydrase 2 – biochemical, small-molecule microarray, Alexa647-labelled CAII, profiling panel (AID 1122). The conditions noted are these: CAII-A647 binding fluorescence, higher = more signal.
Experiment [16] can be described thus: COS7 lysate on small-molecule microarray, probe aHis, 635 nm (AID 1123).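 Further: z-score combines 667nm fluorescence intensity with signal-to-noise per printed compound spot.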 The conditions noted are these: COS7 cell lysate, fluorescence, higher = more signal.
Experiment [17] is described as follows: probe aLAP1 signal on lysate-treated microarray – cell lysate, small-molecule microarray, COS7 lysate, primary screen (AID 1124).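 Further: lysate comes from COS7 cells expressing LAP1 and is applied at 0.3 µg/mL; score merges spot fluorescence near 667 nm with signal-to-noise over triplicate slides.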 The conditions noted are these: probe aLAP1, fluorescence, higher = more signal.
For experiment [18], the system named is Sam68 (KHDRBS1). Briefly: compounds binding KHDRBS1 protein – biochemical, small-molecule microarray, 635 nm fluorescence, primary screen (AID 1125).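 Further: score merges 667 nm channel intensity with signal to noise over triplicate slides.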 The conditions noted are these: higher = more signal.
Experiment [19] concerns Chordin-like protein 2 (CHRDL2). Kind of experiment: compounds binding chordin-like 2 – biochemical, small-molecule microarray, 635 nm fluorescence, primary screen (AID 1126).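 Further: printed compound slides probed with Chrdl2 protein at 4 µg/mL for 1 h at 4 C; score merges 667 nm emission intensity with signal to noise over three replicate slides.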 The conditions noted are these: fluorescence 635 nm, higher = more signal.
For experiment [20], the target named is Concanavalin-A (Canavalia ensiformis) (UniProt P02866). Kind of experiment: compounds binding concanavalin A lectin – biochemical, small-molecule microarray, Alexa647 label, 635 nm, artefact control for SMM control protein annotation, primary screen (AID 1127).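 Further: z combines 667 nm emission intensity with signal-to-noise across three replicate slides.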 The conditions noted are these: ConA-A647 binding fluorescence, higher = more signal.
Sequence of Concanavalin-A (Canavalia ensiformis) (P02866 whole entry, looked up): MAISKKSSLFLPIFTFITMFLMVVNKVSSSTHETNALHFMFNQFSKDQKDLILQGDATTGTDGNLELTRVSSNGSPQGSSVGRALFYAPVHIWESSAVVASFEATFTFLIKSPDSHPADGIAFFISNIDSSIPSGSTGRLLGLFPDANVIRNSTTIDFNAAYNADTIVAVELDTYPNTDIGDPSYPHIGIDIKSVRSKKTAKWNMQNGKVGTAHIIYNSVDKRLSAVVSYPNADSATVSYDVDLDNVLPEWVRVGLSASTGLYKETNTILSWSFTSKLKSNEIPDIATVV

Values joined by “and” are separate entries in the source; they are usually repeats but may differ in a detail not shown here. Equal values may be shown once. Active and inactive are the calls of the source.

Sequence of Albumin (Bos taurus) (P02769 whole entry, looked up): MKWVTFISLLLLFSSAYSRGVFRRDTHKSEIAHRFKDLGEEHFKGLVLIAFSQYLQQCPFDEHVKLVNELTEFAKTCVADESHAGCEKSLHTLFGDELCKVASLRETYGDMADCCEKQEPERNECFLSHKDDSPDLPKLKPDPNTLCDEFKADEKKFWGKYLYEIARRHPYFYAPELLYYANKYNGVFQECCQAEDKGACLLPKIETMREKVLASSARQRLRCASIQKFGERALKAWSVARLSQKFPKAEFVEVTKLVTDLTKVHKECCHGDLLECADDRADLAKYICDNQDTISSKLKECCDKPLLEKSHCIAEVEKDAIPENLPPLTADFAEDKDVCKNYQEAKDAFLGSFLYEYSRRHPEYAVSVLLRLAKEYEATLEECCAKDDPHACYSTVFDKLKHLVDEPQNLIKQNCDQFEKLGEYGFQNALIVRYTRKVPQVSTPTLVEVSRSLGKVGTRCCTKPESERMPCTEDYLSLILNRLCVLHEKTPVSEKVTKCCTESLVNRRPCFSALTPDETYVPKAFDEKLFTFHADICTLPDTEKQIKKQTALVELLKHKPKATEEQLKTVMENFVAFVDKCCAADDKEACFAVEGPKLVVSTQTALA

Regarding `Cc1ccc(S(=O)(=O)OC[C@@H]2CN3[C@@H](CC[C@@H](C)[C@@H]3c3ccc(Br)cc3)C(=O)O2)cc1`, the composite z-score in experiment [1] is 0.574 and 0.644; in [3] it was 0.57 and 0.483; in experiment [4] it was 0.192 and 0.679; in experiment [5], 0.2 and -0.302; in [6] it was -0.0704 and 0.0194; in [7], -0.237 and -0.16. In addition, the composite z-score in experiment [8] is -0.172 and -0.0898; in experiment [9], 0.301 and 0.359; in experiment [10] it was 0.153 and 0.448; in [11] it was 0.278 and 0.51; in experiment [13], 0.062 and 0.0051; in experiment [14], -0.124 and -0.0326. Moreover, the composite z-score in experiment [15] was 0.11 and 0.427; in [16], -0.0886 and 0.315; in experiment [17], -0.162 and 0.565; in [18] it was 0.418 and 0.99; in experiment [19] it was 0.251 and 0.327; in experiment [20], 0.446 and 0.54. For the same molecule, the z-score in experiment [2] was -0.796 and -0.729. In [12], the composite Z-score is -0.19 (inactive) and 0.177 (inactive).
On to `O=C1C[C@]2(c3ccc([N+](=O)[O-])cc3)C(=O)N(Cc3ccccc3)c3cc(CO)ccc3[C@H]2N1C1CCCCC1`, for which the composite z-score in [1] was 0.986 and 0.622; in experiment [3] it was -1.1 and 0.586; in experiment [4] it was -0.135 and 1.19; in [5], -0.195 and 0.163; in [6], -0.0546 and -0.0556; in experiment [7], 0.0611 and 0.393. The composite z-score in [8] was -0.262 and 0.344; in experiment [9], 0.395 and -0.136; in experiment [10] it was 0.0277 and -0.0515; in experiment [11], -0.047 and -0.118; in experiment [13], -0.0627 and 0.13; in experiment [14] it was -0.179 and 0.0118. For the same molecule, the composite z-score was 0.272 and 0.439 in experiment [15]; 0.366 and 1.14 in experiment [16]; 0.679 and -0.627 in experiment [17]; 0.802 and 0.377 in experiment [18]; -0.468 and 0.393 in experiment [19]; 0.28 and 0.772 in experiment [20]. Moreover, the z-score in [2] was -0.107 and -2.97. Further, the composite Z-score in experiment [12] was 0.285 (inactive) and -0.0345 (inactive).
Turning to `CCCCCN1CC=CC23O[C@@H]4C=CCCOC(=O)C4[C@H]2C(=O)N(C(C)CO)[C@@H]3C1=O` (stereo not given in full), the composite z-score was 0.439 and 1.12 in experiment [1]; -0.151 and -0.907 in [3]; -0.858 and 0.167 in experiment [4]; -0.707 and -0.806 in experiment [5]; -0.357 and -0.28 in experiment [6]; -0.223 and -0.0035 in experiment [7]. In addition, the composite z-score is -0.789 and -0.301 in experiment [8]; -0.759 and 2.57 in experiment [9]; -0.342 and 0.335 in experiment [10]; 0.345 and -0.098 in experiment [11]; -0.536 and -0.0416 in experiment [13]; -0.475 and -0.181 in [14]. Also, the composite z-score in experiment [15] was 0.792 and 0.844; in experiment [16], 0.654 and 1.55; in [17] it was 0.114 and 0.885; in experiment [18], 0.656 and 0.708; in experiment [19], -0.397 and -0.845; in [20], -0.0729 and 0.147. In addition, the z-score in experiment [2] is -1.79 and 1.05. Also, the composite Z-score in experiment [12] was -0.0812 (inactive) and -0.45 (inactive).
For `O=C1NC(=O)C2C1C=CC(C(O)c1ccc([N+](=O)[O-])cc1)N2Nc1ccc(Cl)cc1Cl` (stereo not given), the composite z-score was 0.481 and -0.621 in experiment [1]; -0.176 and -0.0882 in experiment [3]; 1.01 and 1.48 in experiment [4]; 0.436 and 0.0078 in [5]; -0.0566 and 0.0775 in experiment [6]; 0.0326 and -0.241 in experiment [7]. In addition, the composite z-score was 1.94 and 2.12 in experiment [8]; 1.9 and 1.62 in experiment [9]; 1.18 and 1.56 in [10]; 0.933 and 0.732 in experiment [11]; 0.0597 and 0.133 in [13]; 0.0454 and 0.153 in experiment [14]. For the same molecule, the composite z-score in experiment [15] is 0.483 and 0.751; in experiment [16], 2.95 and 2.03; in experiment [17], 0.673 and 1.28; in experiment [18], 0.415 and 0.584; in experiment [19] it was -0.532 and -0.0926; in experiment [20] it was 0.738 and 0.461. The z-score in [2] was 0.175 and -1.19. In addition, the composite Z-score in [12] is -0.35 (inactive) and -0.195 (inactive).
On to `Cc1ccc(S(=O)(=O)N[C@H]2COC(=O)[C@@H](Cc3ccccc3)NC(=O)[C@@H](C)COC(=O)CC=C[C@@H]2C)cc1`, for which the composite z-score in experiment [1] is -1.28 and 0.123; in [3], 0.839 and 0.546; in [4], -0.233 and -0.354; in [5], -0.372 and -0.879; in experiment [6], -0.1 and -0.0912; in experiment [7], 0.0494 and -0.138. The composite z-score in experiment [8] was -0.122 and -0.038; in experiment [9], 0.15 and -0.0849; in [10], 0.423 and -0.1; in experiment [11], -0.92 and -0.489; in experiment [13], -0.279 and -0.132; in experiment [14], -0.162 and -0.185. For the same molecule, the composite z-score in [15] was -0.363 and 0.129; in experiment [16], -0.902 and 0.614; in experiment [17] it was -0.221 and -0.16; in [18] it was -0.309 and 0.663; in experiment [19] it was 0.748 and 0.691; in experiment [20], 0.117 and 0.0745. Also, in [2], the z-score is 1.41 and -1.89. In experiment [12], the composite Z-score was 0.103 (inactive) and 0.304 (inactive).
